From ChEMBL document CHEMBL3988442, “University of Dundee, Small-Polar-MMV Screening Library” (2021)
The campaign covered roughly 53,000 compounds. About 900 (1.7%) showed an effect of 50% or more. Shown is part of a subset that was picked to be rich in strong results.

tested on: Mycobacterium tuberculosis; assay: Cornell - Phenotypic assay to identify agents that inhibit growth of Mycobacterium tuberculosis; format: functional; parameters: scale not given: direction of the effect not stated beside the values; settings: 10 mM as filed; unlikely as a test dose

**Q.** Which “Percent Effect” value does the source give for `CCc1cc(N(C)Cc2ccno2)n2nc(C)c(C)c2n1` here?
**A.** The value was 28.15%.

**Q.** With `COCCNC(=O)c1ccccc1-n1cc(CN)cn1` as the molecule, how does the “Percent Effect” value read?
**A.** The value was -18.17%.

**Q.** Which “Percent Effect” value does the source give for `CC(=O)c1ccc(NC(=O)NCc2cccc(N(C)C)n2)cc1C` here?
**A.** The value was 76.43%.

**Q.** How did the “Percent Effect” value turn out when `CCn1ncc(-c2cc(C(F)(F)F)nc(N3CCC(N)CC3)n2)c1C` was run?
**A.** The value was 50.19%.

**Q.** With `CCOCC(=O)NCCc1nc(C)cc(C(F)(F)F)n1` as the molecule, how does the “Percent Effect” value read?
**A.** The value was 8.236%.

**Q.** `Cc1nnc(CN(Cc2ccc3c(c2)OCO3)C2CCCCC2)o1` was tested. Which “Percent Effect” value did it give?
**A.** Its value is 52.33%.

**Q.** For `CCc1nc(NS(=O)(=O)c2cccc(F)c2C)no1`, which “Percent Effect” value is on record?
**A.** Its value is 37.51%.

**Q.** `COCCOc1ncccc1CNCc1c(C)nn(C)c1N(C)C` was tested. Which “Percent Effect” value did it give?
**A.** Its value is 87.98%.

**Q.** `Cc1cc(N(C)C)nc(C2(C)CCCN2C(=O)c2cncnc2C)n1` (stereo unspecified) was tested. Which “Percent Effect” value did it give?
**A.** The value was -9.352%.

**Q.** With `COCCNc1ncc(-c2cc(C)no2)c(-c2ccco2)n1` as the molecule, how does the “Percent Effect” value read?
**A.** Its value is -34.06%.

**Q.** With `CC1CN(c2ccc(NC(=O)Cn3cccn3)cc2)CCO1` (stereo unspecified) as the molecule, how does the “Percent Effect” value read?
**A.** Its value is -5.599%.

**Q.** For `CN(Cc1cccnc1)[C@@H]1CN(Cc2ccccn2)[C@@H]2CCCO[C@H]12`, which “Percent Effect” value is on record?
**A.** The value was 51.65%.

**Q.** How did the “Percent Effect” value turn out when `COc1cccc(CN2CCCCCC2c2sccc2C)c1O` (stereo unspecified) was run?
**A.** The value was 53.6%.

**Q.** How did the “Percent Effect” value turn out when `CC[C@H]1N(CC2CCC2)CCC[C@]12CCC(=O)N2Cc1ccncc1.O=C(O)C(F)(F)F.O=C(O)C(F)(F)F` was run?
**A.** Its value is 23.16%.

**Q.** For `Cc1cnc(N2CCCn3c(nnc3CN(C)C(C)C)C2)nc1.O=C(O)C(F)(F)F`, which “Percent Effect” value is on record?
**A.** The value was 8.261%.

**Q.** Which “Percent Effect” value does the source give for `Cn1cnnc1S(=O)(=O)C1CCN(S(=O)(=O)c2ccc(Cl)s2)CC1` here?
**A.** Its value is 6.004%.

**Q.** How did the “Percent Effect” value turn out when `O=C(O)CC(O)(CC(=O)O)C(=O)O.O[C@@]1(c2ccccn2)CC[C@H]2CN(Cc3cccc(Cl)c3Cl)C[C@H]21` was run?
**A.** The value was 3.215%.

**Q.** `CC(C)(C(N)=O)S(=O)(=O)c1ccc(Br)cc1` was tested. Which “Percent Effect” value did it give?
**A.** Its value is 7.461%.

**Q.** Which “Percent Effect” value does the source give for `Cc1cc(C)cc(OCCN2CCn3c(C)nnc3C2)c1` here?
**A.** Its value is 12.04%.

**Q.** For `CCc1noc(C(C)N2CCN(CC(C)C)CC2)n1` (stereo unspecified), which “Percent Effect” value is on record?
**A.** Its value is -14.43%.

**Q.** `N#Cc1cccc(OCCN2CCNC(=O)C2c2cccs2)c1` (stereo unspecified) was tested. Which “Percent Effect” value did it give?
**A.** The value was 15.41%.

**Q.** How did the “Percent Effect” value turn out when `COCCN1CCC(c2cncc(N(C)C)n2)CC1` was run?
**A.** The value was -17.24%.

**Q.** With `Cn1cc(-c2ccc(C3CCCCN3Cc3cccnc3)cn2)cn1` (stereo unspecified) as the molecule, how does the “Percent Effect” value read?
**A.** The value was 36.92%.

**Q.** For `Cc1cc(C(F)(F)F)nn1CCCNC(=O)C1CCCO1` (stereo unspecified), which “Percent Effect” value is on record?
**A.** The value was -51.46%.

**Q.** Which “Percent Effect” value does the source give for `CCN(C)c1ncnc2c1CCN(S(=O)(=O)c1ccccc1)CC2.O=C(O)C(F)(F)F` here?
**A.** Its value is 2.965%.

**Q.** Which “Percent Effect” value does the source give for `COCCc1noc(C2CCN(C(=O)Nc3cccs3)CC2)n1` here?
**A.** Its value is 17.42%.

**Q.** `CN(CCS(=O)(=O)c1cc(Cl)ccc1Cl)CC(=O)Nc1ccc(F)cc1` was tested. Which “Percent Effect” value did it give?
**A.** Its value is 110.1%.

**Q.** Which “Percent Effect” value does the source give for `CC1(C(N)=O)CN(S(=O)(=O)c2cccc(F)c2)CCO1` (stereo unspecified) here?
**A.** The value was -8.727%.

**Q.** Which “Percent Effect” value does the source give for `Cc1cc2c(=O)n3c(nc2s1)CCN(C(=O)c1sc(C)nc1C)CC3` here?
**A.** The value was 10.24%.

**Q.** How did the “Percent Effect” value turn out when `COCCN1CCN(Cc2cccc(C(=O)N(C)C)c2)CC1` was run?
**A.** The value was -27.32%.

**Q.** How did the “Percent Effect” value turn out when `NCCc1n[nH]c(=O)n1-c1cccc(Cl)c1Cl` was run?
**A.** The value was -33.73%.

**Q.** Which “Percent Effect” value does the source give for `CCN(Cc1cccc(Cl)c1)Cc1ncc(C(C)(C)C)o1` here?
**A.** The value was 0.2424%.

**Q.** With `CC1CCCN(C(=O)c2cc(-c3ccco3)cs2)C1` (stereo unspecified) as the molecule, how does the “Percent Effect” value read?
**A.** Its value is 33.45%.

**Q.** For `N#Cc1cccc(S(=O)(=O)N2CCCCC2C(N)=O)c1` (stereo unspecified), which “Percent Effect” value is on record?
**A.** Its value is 15.32%.

**Q.** For `CS(=O)(=O)NCCCNC(=O)c1cccc(-n2cccc2)c1`, which “Percent Effect” value is on record?
**A.** Its value is -24.26%.

**Q.** How did the “Percent Effect” value turn out when `O=C(CN(Cc1cccs1)c1ccc(F)cc1)NC1CCOCC1` was run?
**A.** The value was 47.86%.

**Q.** With `NC(=O)C1=NC2=NS(=O)(=O)c3ccccc3N2N1Cc1ccc(Cl)cc1` as the molecule, how does the “Percent Effect” value read?
**A.** The value was 106.1%.

**Q.** With `O=C(NCCN1CCOCC1)Nc1cnc2cc(Cl)ccc2c1O` as the molecule, how does the “Percent Effect” value read?
**A.** Its value is -4.322%.

**Q.** `COCCC(C)NC(=O)c1cc(Br)c2c(c1)OCCO2` (stereo unspecified) was tested. Which “Percent Effect” value did it give?
**A.** The value was 13.03%.

**Q.** `Cc1noc(C)c1CNC(=O)C(C)Oc1ccccc1F` (stereo unspecified) was tested. Which “Percent Effect” value did it give?
**A.** The value was -2.201%.

**Q.** For `CC(C)N1CCCC1c1cc(CCO)[nH]n1` (stereo unspecified), which “Percent Effect” value is on record?
**A.** Its value is 11.54%.

**Q.** `Cc1nn(C)c(C)c1C1CCCN1CCCC#N` (stereo unspecified) was tested. Which “Percent Effect” value did it give?
**A.** Its value is -3.092%.

**Q.** Which “Percent Effect” value does the source give for `O=C1C(Nc2nccn3cnnc23)CCN1c1cccc(Cl)c1` (stereo unspecified) here?
**A.** Its value is -12%.

**Q.** `COCCN(C)Cc1cn(C)nc1-c1ccc2c(c1)OCCO2` was tested. Which “Percent Effect” value did it give?
**A.** The value was -52.38%.

**Q.** With `COc1ccc(CN(C)CC(=O)Nc2ccc3[nH]c(=O)[nH]c3c2)cc1F` as the molecule, how does the “Percent Effect” value read?
**A.** Its value is -12.93%.

**Q.** With `O=C(NC1CCCN(CCc2ccccc2)C1)c1ccccn1` (stereo unspecified) as the molecule, how does the “Percent Effect” value read?
**A.** Its value is 35.43%.

**Q.** `CC(C)NC(=O)Nc1ccc2c(c1)ncn2CC(=O)NCCN(C)C` was tested. Which “Percent Effect” value did it give?
**A.** Its value is -20.24%.

**Q.** With `CCCn1ncc(-c2ccnc(N[C@@H]3C[C@@H]4CC[C@H]3C4)n2)c1C` as the molecule, how does the “Percent Effect” value read?
**A.** Its value is 88.15%.

**Q.** Which “Percent Effect” value does the source give for `Cc1nc(C2CCCNC2)nc2c1CCCN2Cc1ccccn1.Cl.Cl` (stereo unspecified) here?
**A.** The value was 10.21%.

**Q.** `CC(Oc1ccccc1C(F)(F)F)C(=O)NS(=O)(=O)C(C)C` (stereo unspecified) was tested. Which “Percent Effect” value did it give?
**A.** The value was 54.22%.

**Q.** For `O=C(NCCc1cccc(F)c1)C1(n2cnnn2)CCCCC1`, which “Percent Effect” value is on record?
**A.** The value was 18.95%.

**Q.** `CNC(=O)C1CCCN1C(=O)NCCCc1cccc(F)c1` (stereo unspecified) was tested. Which “Percent Effect” value did it give?
**A.** Its value is 3.774%.

**Q.** Which “Percent Effect” value does the source give for `CCc1cc(=O)[nH]c(-n2nc(C3CC3)cc2NC(=O)C2CC2)n1` here?
**A.** The value was 108.9%.

**Q.** Which “Percent Effect” value does the source give for `CN1C(=O)C2(CCN(C(=O)C3CCOCC3)CC2)c2ccccc21` here?
**A.** Its value is 10.41%.

**Q.** For `O=C(CN1CCc2cncnc2C1)Nc1ccc(Cl)cn1`, which “Percent Effect” value is on record?
**A.** The value was -14.12%.

**Q.** For `Fc1ccccc1CN1CCCN(c2ccc3cc[nH]c3n2)CC1`, which “Percent Effect” value is on record?
**A.** The value was 55.73%.

**Q.** How did the “Percent Effect” value turn out when `CNC(=O)CC1CCN(C(=O)NCc2cn3c(C)cccc3n2)CC1` was run?
**A.** Its value is 20.05%.

**Q.** `Cc1csc(N2CCN(C(=O)c3c(C)oc(C)c3C)CC2)n1` was tested. Which “Percent Effect” value did it give?
**A.** The value was 16.26%.

**Q.** How did the “Percent Effect” value turn out when `Cc1cc(N2CCCC2Cn2nc(C)cc2C)n2ncnc2n1` (stereo unspecified) was run?
**A.** Its value is -13.82%.

**Q.** `CCN(CC(C)C#N)C(=O)CNc1cc(Cl)ccc1C(N)=O` (stereo unspecified) was tested. Which “Percent Effect” value did it give?
**A.** The value was -0.05585%.

**Q.** With `Cc1c(C(=O)N2CCN(c3ccccn3)CC2)n(C)c2ccc(Cl)cc12` as the molecule, how does the “Percent Effect” value read?
**A.** The value was 56.67%.

**Q.** `O=S(=O)(NCCNc1ccc(-n2cccc2)nn1)c1cccs1` was tested. Which “Percent Effect” value did it give?
**A.** The value was 107.8%.

**Q.** Which “Percent Effect” value does the source give for `Nc1cc(-c2nccnc2N2CCCC2)c2cc[nH]c2n1` here?
**A.** The value was -1.136%.

**Q.** With `CCn1cc(S(=O)(=O)NC(CO)Cc2c[nH]c3ccccc23)cn1` (stereo unspecified) as the molecule, how does the “Percent Effect” value read?
**A.** Its value is -1.971%.

**Q.** `COc1ccccc1CCNS(=O)(=O)N1CCOCC1` was tested. Which “Percent Effect” value did it give?
**A.** Its value is -2.569%.

**Q.** For `CCc1cnc(NC(=O)NC2CCN(C3CCCC3)CC2)s1`, which “Percent Effect” value is on record?
**A.** Its value is -3.242%.
